# How the values were obtained:
# Experiment in all cases: PBM binding z-score (relative to random genomic background probes); higher = stronger binding; sequences stand for … in GC…GCGATTGACAGCGTAGAATGAAGG
# [1] = tested on: FXR:RXRa (NR concentration 270 nM, RXRa partner concentration 90 nM)
# Outline: (§1)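 Ligand-free nuclear receptor dimers were bound for 1 h to custom Agilent 4×180K protein-binding microarrays. Detection used antibodies against each partner (one per run). Binding z-scores rest on regression-normalized fluorescence, with random background probes as the reference.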
# [2] = tested on: LXRa:RXRa (NR concentration 270 nM, RXRa partner concentration 90 nM)
# Outline: as §1
# [3] = tested on: LXRa homodimer (NR concentration 270 nM)
# Outline: as §1
# [4] = tested on: LXRb:RXRa (NR concentration 270 nM, RXRa partner concentration 90 nM)
# Outline: as §1
# [5] = tested on: LXRb homodimer (NR concentration 270 nM)
# Outline: as §1
# [6] = tested on: PPARa:RXRa (NR concentration 270 nM, RXRa partner concentration 90 nM)
# Outline: as §1
# [7] = tested on: PPARg:RXRa (NR concentration 180 nM, RXRa partner concentration 90 nM)
# Outline: as §1
# [8] = tested on: PPARg:RXRa 270nM:90nM, anti-RXR (NR concentration 270 nM, RXRa partner concentration 90 nM)
# Outline: as §1
# [9] = tested on: PPARg:RXRa 30nM:10nM, anti-RXR (NR concentration 30 nM, RXRa partner concentration 10 nM)
# Outline: as §1
# [10] = tested on: PPARg:RXRa 90nM:30nM, anti-RXR (NR concentration 90 nM, RXRa partner concentration 30 nM)
# Outline: as §1
# [11] = tested on: PPARg:RXRa DBDmut IVT, anti-RXR (DBD mutation: RXRa K156A/R161A, NR concentration 270 nM, RXRa partner concentration 90 nM)
# Outline: as §1
# [12] = tested on: PPARg:RXRa IVT, anti-PPARg (NR concentration 270 nM, RXRa partner concentration 90 nM)
# Outline: as §1
# [13] = tested on: PPARg DBDmut:RXRa IVT, anti-PPARg (DBD mutation: PPARg1 K132A/R137A, NR concentration 270 nM, RXRa partner concentration 90 nM)
# Outline: as §1
# [14] = tested on: PPARg DBDmut IVT, anti-PPARg (DBD mutation: PPARg1 K132A/R137A, NR concentration 270 nM)
# Outline: as §1
# [15] = tested on: PPARg homodimer (NR concentration 180 nM)
# Outline: as §1
# [16] = tested on: PXR:RXRa (NR concentration 270 nM, RXRa partner concentration 90 nM)
# Outline: as §1
# [17] = tested on: PXR homodimer (NR concentration 270 nM)
# Outline: as §1
# [18] = tested on: RARa:RXR (NR concentration 270 nM, RXRa partner concentration 90 nM)
# Outline: as §1
# [19] = tested on: RARa homodimer (NR concentration 270 nM)
# Outline: as §1
# [20] = tested on: RARb:RXRa (NR concentration 270 nM, RXRa partner concentration 90 nM)
# Outline: as §1
Sequence,PBM binding z-score [1],PBM binding z-score [2],PBM binding z-score [3],PBM binding z-score [4],PBM binding z-score [5],PBM binding z-score [6],PBM binding z-score [7],PBM binding z-score [8],PBM binding z-score [9],PBM binding z-score [10],PBM binding z-score [11],PBM binding z-score [12],PBM binding z-score [13],PBM binding z-score [14],PBM binding z-score [15],PBM binding z-score [16],PBM binding z-score [17],PBM binding z-score [18],PBM binding z-score [19],PBM binding z-score [20]
TAGCCTAGGTCATGGGCCAGAATACCACGCGAAC,4.31,3.48,0.271,2.33,-0.281,4.2,3.64,3.63,0.806,2.68,1.38,3.09,-0.303,-0.638,0.86,1.54,-0.601,2.51,0.121,3.73
CAAACTAGGACACGAAAGGTCAAAGTCGAATGAC,5.33,5.73,6.38,5.43,1.98,5.8,6.54,6.27,3.92,5.63,6.64,6.94,2.48,3.31,4.51,5.64,1.78,6.19,3.15,4.52
ACTAGCAGGCCAAGTTTGGGTCCCTCAAACAAAG,-0.607,-0.657,-0.583,-0.842,-0.875,-0.286,-0.709,-0.928,-1.06,-1.05,0.359,-0.00665,-1.13,-1.25,-0.378,-0.465,-0.57,-0.00931,-0.776,0.3
ATCTCTAGGTAAAAGTTCAGTAAATCCCGAGGAT,0.994,1.49,1.5,1.29,1.31,4.43,7.76,7.37,6.62,8.13,1.87,3.76,1.75,1.54,1.88,1.8,1.71,1.47,1.92,2.41
CCTACTGGGGCAAGGTCATTGATCAGTCAAAGCA,3.59,3.26,1.02,2.98,-0.569,4.29,5.81,5.36,2.53,4.8,4.91,5.97,1.59,0.39,4.67,3.88,1.04,4.17,0.391,3.5
CCAGACAGGTTAAAGGTAACTCAGTCTGGTACGC,1.95,1.84,0.195,1.63,-0.137,3.7,4.55,4.78,3.23,5.29,0.728,1.86,-0.35,-0.757,1.24,2.15,-0.196,3.52,0.287,1.69
GGAAGGAGGGCAAGTTGATAGCAGAGTTTGATGG,1.04,0.798,0.562,1.5,1.47,1.92,1.2,1.53,0.406,0.957,3.75,3.16,0.411,0.837,2.03,1.44,2.2,0.685,1.5,2.54
TCATATAGGTAAATGCTATGTGAAAGTCCGATCT,0.801,0.648,0.000605,0.522,-0.0167,1.13,1,2.16,3.62,3.03,3.59,2.05,1.25,1.39,0.542,0.621,-0.0684,0.813,1.29,0.304
AGAATGAGGTTATTAGGATCAGGGAATTGCGGTC,2.04,1.69,0.286,1.38,0.314,2.79,2.39,2.69,0.762,1.59,3.64,3.55,0.306,0.466,1.24,1.38,0.752,1.57,1.06,1.53
AATACTGGGTCACTAGGCCAGAGTAGGTACGAAT,1.9,1.69,0.246,1.5,0.438,4.37,8.02,5.97,3.2,4.75,6.63,7.76,5.62,2.22,1.9,0.792,0.0229,1.53,0.983,3.19
TCTTGTAGATGAAGCAGGTTAAGAAAGCCTGAGT,0.563,-0.122,-0.489,0.276,-0.649,0.511,-0.527,0.925,2.72,1.69,1.86,0.0295,0.394,-0.11,0.107,0.195,0.164,0.228,-0.232,-0.0996
CCTACTGGGCCACGAAAGGTCATTGATTCAGTGA,3.58,5.34,4.9,4.15,0.552,4.58,4.57,5.08,2.53,4.4,5.99,5.95,0.883,-0.339,4.26,5.45,2.06,5.9,1.7,4
CCTGCTACGTCATGGTCAGCTAATCTACAGTATG,-0.508,-0.217,-0.512,-0.505,-0.327,-0.4,0.216,-0.67,-0.17,-0.333,0.0597,-0.592,0.222,-0.835,-0.235,-0.16,-0.428,-0.116,-0.328,0.259
TCTGCTAGGTCAACGATGGTCAGCCAATCTGCTA,3.5,2.9,-0.0342,1.57,-0.0158,3.17,2.73,3.17,1.79,2.48,4.18,4.29,0.0146,-0.247,1.87,1.6,-0.979,2.02,-0.83,4.26
CAAACTAGGTCACCGGAAGGTCAAAATCCGCATG,5.79,5.77,4.45,5.33,1.71,6.21,9.82,7.79,5.96,7.63,8.74,9.07,7.15,5.58,9.41,5.86,1.73,7.2,3.23,5.11
ACTAGCAAGCCAAGTTTGGGTCACTCAAACAAAG,-0.12,-0.258,-0.55,0.443,-0.728,0.909,-0.253,0.132,-0.505,-0.56,-0.834,0.332,-1.3,-0.652,-0.225,0.253,-0.636,0.968,-0.901,0.801
GATACAGGGTCAGCTAGAGGCAAGAGTATGGAAA,4.32,2.35,-0.297,2.33,-0.0863,4.69,3.78,3.19,0.625,1.71,0.7,2.39,-0.415,-0.265,0.979,2.1,-0.207,2.8,0.136,3.97
TTACCAAGGTGAGCTGAGGGCGTTGATCCAACTC,0.29,-0.133,-0.543,-0.27,-1.16,0.372,-0.203,-0.041,-0.278,-0.0993,1.02,1.45,0.0128,-0.0146,-0.525,3.08,-0.168,1.11,-0.757,1.1
CGTCCAAGGTCAAAGGGCAGTGAAGAGATGACGG,7.23,5.66,1,4.32,0.742,6.15,7.62,7.16,5.08,7.03,2.96,4.49,0.0203,0.196,2.9,4.98,1.24,6.27,1.01,5.36
GGAACGAGGGCAAAGTCGATAGCATCTGTCGACG,0.356,0.379,-0.902,-0.096,-0.476,1.74,1.97,2.58,0.954,2.36,3.57,3.11,0.306,0.0307,-0.309,0.155,-0.0717,0.0883,-0.247,1.87
ATCGAAAGGTCGTTAGGTGAGTATACAGAAAGGC,3.98,3.54,0.592,3.08,1.11,4.25,2.59,3.29,1.33,2.27,0.388,2.1,1.14,1.04,1.51,2.9,0.99,3.2,0.848,3.53
GCGACTGGTGCAAAGCAGGTTACCATAAGGTTGG,-0.455,-0.431,-0.586,-0.35,-0.861,0.293,0.344,-0.0216,-0.591,-0.439,-0.384,0.329,-0.718,-1.22,-0.73,-0.0682,-0.682,0.163,-1.27,-0.0547
CCTCCTGGGCCAAAGGTCATTGATTCCAATGCTC,4.65,5.11,3.68,4.79,0.666,5.6,9.24,8.76,10.1,10.1,1.03,4.67,-0.712,-0.452,3.43,5.26,1.79,5.99,0.948,4.3
ACTAGTTGGTCAGTTGAGGTCACACACAATTCGG,3.26,3.93,3.56,3.58,0.939,4.12,2.13,2.59,0.914,1.69,1.58,2.98,1.37,0.982,3.72,5.67,2.39,4.98,1.56,3.54
AGTCAAAGTTCACTAGGTAACGTATGATTCAGCT,4.96,4.91,2.85,3.16,1.09,4.64,7.19,6.52,3,5.54,2.65,4.66,1.13,1.39,2.15,3.83,2.69,2.93,1.04,4.76
AATACAGGGTCACTAGGCCAGACTAGGTACGAAT,6.12,5.24,0.88,3.8,0.693,5.84,7.65,6.41,3.21,5.35,4.01,5.9,3.19,1.09,1.28,3.06,0.374,3.87,0.731,4.3
TCTGCTAGGTCAGTTGGTGAGCTAACGAGCTGCC,0.898,0.467,-0.796,-0.0479,0.264,0.853,-0.0831,1.38,1.18,1.13,2.62,2.7,0.403,1.14,-0.166,-0.0879,-1.19,0.102,-1.25,3.16
CGTCCAAGGTCATAGGAGGGCAGTGAAGACAGAT,7.39,6.11,1.55,4.12,0.284,5.68,5.29,5.19,1.85,3.99,3.1,3.89,1.14,0.568,2.4,6.12,1.56,4.4,0.613,5.06
TCTCGGAGGACACGAAAGGTCAGAGTTCGACATC,3.3,4.16,4.17,3.5,0.134,3.71,1.72,3.4,2.89,3.12,1.62,1.81,-0.309,-0.696,3.27,4.98,3,5.55,1.69,4.16
